# Screening data as filed in PubChem.
# Cycloheximide cs: affects cycloheximide protein synthesis inhibition readout, counter-screen | actives 12% (n = 300,000) | cell reporter, cycloheximide protein synthesis inhibition counterscreen | AID 2314 | max response, %; in the data active = max response mostly above about 13%, no sharp cut-off; inactive = mostly below about 14%; also: read at 38.3 µM for the half of the compounds with a filed dose; 0% is about no effect
# Shiga inhibitor: blocks Shiga toxin action in Vero cells; actives 9.2% (n = 290,000); inhibition, % at 38.7 µM; AID 2315; Vero cells, Shiga toxin protein synthesis inhibition reporter; in the data active = inhibition mostly above about 28%, no sharp cut-off; inactive = mostly below about 43%; also: 0% is about no effect
# Pf growth 48h: inhibits P. falciparum growth in the first generation, 48 h. P. falciparum luciferase growth in erythrocytes, 48 h. Potency, µM (top dose mostly 28.7 µM), without a hit: top-dose activity change, negative = inhibition, usual class: inhibitors. actives 5.9% (n = 310,000); active = well fitted inhibition curve with a large enough effect; inconclusive = small, poorly fitted or top-dose-only effect, or another doubt; inactive = no such curve, though single readings can be large or run the other way; also: potency is read from the fitted curve at half-maximal effect; % is scaled to controls: 0 for no effect and ±100 for the full control effect
#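 Here the parasites carry a stable luciferase gene and grow inside erythrocytes in Albumax-based RPMI medium with compound for one erythrocytic cycle. Activity is scored as loss of luminescent signal.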
# NS1 function inh: blocks influenza NS1 protein function | Potency, µM (titrated, usually from 46.1 µM), inactives show top-dose activity, positive = more growth | actives 0.4% (n = 270,000) | AID 2326; also: potency is read from the fitted curve at half-maximal effect; actives are rising curves; nearly all actives have a fitted effect of over 50% in size
#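 A cell-based growth assay was used: compounds that relieve NS1-induced slow growth of budding yeast raise OD600. Assay medium was yeast nitrogen base with ammonium sulphate and -URA supplement, pH 6.0, with 2% galactose.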
# Pf growth 96h: P. falciparum growth inhibition at 96 hours; P. falciparum luciferase reporter growth, 96 h; Potency, µM (doses to about 28.7 µM), for inactives: top-dose activity change, negative = inhibition, usual class: inhibitors; actives 6.9% (n = 320,000); AID 504834; active = well fitted inhibition curve with a large enough effect; inconclusive = small, poorly fitted or top-dose-only effect, or another doubt; inactive = no such curve, though single readings can be large or run the other way; also: potency is read from the fitted curve at half-maximal effect; % is scaled to controls: 0 for no effect and ±100 for the full control effect
#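 P. falciparum expressing integrated firefly luciferase, in erythrocytes at 2% hematocrit, 0.05% parasitemia, incubated with compounds 96 h at 37 C, 5% CO2. Growth inhibition read as loss of luminescence; two-generation exposure targets delayed-death apicoplast inhibitors.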
# SARS PLpro yeast: blocks SARS-CoV papain-like protease in a yeast assay | S. cerevisiae expressing SARS-CoV PLpro, growth rescue | Potency, µM (series often up to 32.9 µM), inactives show at the top dose activity, positive = growth rescue, hits mostly activators | actives 0.19% (n = 330,000) | AID 485353; also: potency is read from the fitted curve at half-maximal effect; 0% is about no effect; nearly all actives have a fitted effect of over 55% in size
# An asterisk follows results filed as active; i = inactive; ? = inconclusive; . = no result shown; [ ] = dose if it differs, or a comment. An excerpt weighted towards active compounds, which were near 21% of everything screened. Unless noted, calls follow the shape of the full dose curve.
SMILES,Cycloheximide cs,Shiga inhibitor,Pf growth 48h,NS1 function inh,Pf growth 96h,SARS PLpro yeast
COc1cc(C2NC(=O)NC(c3ccccc3)=C2C(C)=O)c(Br)c(Br)c1O (stereo not given),-1.2,.,1.31µM*,27.6%,0.738µM*,0.9%
O=C(NCc1ccccc1)c1cccc(COc2ccc(Cl)cc2)c1,130.5*,199.5*,138.1%,-57.2%,375.5%,-8.9%
O=C(NCc1ccccc1)c1ccc(NC(=O)c2ccco2)cc1,-4.2,5.7,9.5%,1.9%,46.1%,1.0%
COc1cccc(OCc2cc(C(=O)NCc3cnc4ccccn34)no2)c1,5.0,-7.5,?,8.4%,?,-5.7%
CCOC(=O)[C@H]1[C@H]2COc3ccc(C)cc3[C@@H]2N2C(=O)c3cc(F)c(F)cc3NC(=O)[C@@]12C,.,.,11.7µM*,.,?,0.1%
CN(CCCCN1CCOCC1)Cc1nc(-c2ccc3c(c2)OCO3)no1,9.5*,19.7,35.0%,-0.4%,13.2%,0.8%
COc1ccc(S(=O)(=O)N2CCOCC2)cc1NC(=O)CCc1cc(OC)c(OC)c(OC)c1,.,.,?,.,?,1.5%
CCOc1ccc2nc(N(CCN(C)C)C(=O)c3ccc4c(c3)CCCC4)sc2c1,14.3,-3.1,-21.9%,-10.1%,?,-1.0%
O=S(=O)(c1ccc(F)cc1)c1snnc1-c1ccccc1,3.8,-2.5,9.28µM*,.,?,-14.9%
Cc1ccc(C)c(N2CCN(c3ncnc4c3cnn4-c3ccccc3)CC2)c1,-0.3,13.3,.,6.9%,-18.2%,3.3%
O=C(NCCC1=CCCCC1)c1cnsn1,34.6*,45.6*,89.5%,-1.9%,4.65µM*,-0.2%
COCCCn1c(C)cc(C(=O)CN2c3cccc4cccc(c34)S2(=O)=O)c1C,.,.,?,.,?,-2.1%
Cc1ccc(-c2onc(C)c2C)cc1S(=O)(=O)N1CC(C)Oc2ccccc21 (stereo not given),22.0,6.2,14.7µM*,16.1%,-29.1%,2.7%
CC1CCCCC1NC(=O)CCN1C(=O)C2C3C=CC(C3)C2C1=O (stereo not given),-1.6,-10.6,28.2%,?,2.1%,-2.2%
O=C(Nc1ccc2oc(-c3cccnc3)nc2c1)c1cccnc1,-2.3,33.6,-3.5%,-0.6%,?,-2.1%
CC(=O)Nc1ccc(S(=O)(=O)Oc2ccc3c(c2)C(C)=CC(C)(C)N3)cc1,16.4*,21.7,-10.7%,-3.4%,-2.1%,5.8%
COCCn1c(-c2cccc(Br)c2)nc2c(c(=O)c3ccccc3n2C)c1=O,-0.9,-5.6,?,-1.2%,?,-0.1%
OC(CNCC1(N2CCCCC2)CCCCC1)COc1ccc(Cl)cc1Cl (stereo not given),-2.2,-2.8,3.29µM*,.,?,0.2%
O=C(Nc1ccccc1C(=O)N/N=C/c1ccco1)c1ccc(F)cc1,15.1,14.4,-17.3%,13.1%,?,-66.3%
CS(=O)(=O)c1ccc(S(=O)CC(=O)Oc2ccc(Cl)cc2)c([N+](=O)[O-])c1 (stereo not given),-0.9,24.1,?,.,-10.7%,-0.4%
CN1CCN(CC(O)COc2ccc(Cl)cc2)CC1 (stereo not given),-4.6,-4.8,.,6.7%,20.1%,8.4%
CCN(CC)C(=O)c1ccccc1NC(=O)CN1C(=O)c2ccccc2C1=O,-1.0,7.8,-6.8%,-2.6%,3.4%,0.9%
COc1ccc(N2CCN(Cc3cc4c(cc3O)CCC4)CC2)cc1,-4.4,-22.3,1.65µM*,7.7%,.,-0.7%
O=C(CSc1nnc(CNC(=O)c2c(F)cccc2F)o1)Nc1ccc2c(c1)OCCO2,1.7,-3.1,-5.5%,2.0%,12.7%,-4.0%
O=C(CSc1nnc(COc2ccccc2)n1Cc1ccco1)c1ccc(F)cc1,36.5*,26.3,11.7µM*,-10.4%,13.1µM*,-3.6%
SMILES,Cycloheximide cs,Shiga inhibitor,Pf growth 48h,NS1 function inh,Pf growth 96h,SARS PLpro yeast
CCN(CC)CCNC(=O)c1ccc(NC(=O)/C=C/c2cc(OC)c(OC)c(OC)c2)cc1,-2.4,-6.2,5.22µM*,.,?,0.1%
CCOc1ccc(-c2cc(C(=O)N/N=C(\C)c3cccnc3)c3ccccc3n2)c(OCC)c1,7.0,-11.4,13.1µM*,-2.4%,?,?
CCCCN1CCc2c(c3ccccc3n2Cc2ccccc2)C1,-3.4,-8.0,10.4µM*,-4.4%,6.57µM*,-2.9%
CCOc1ccc(N(Cc2cc3cc(OC)ccc3[nH]c2=O)S(C)(=O)=O)cc1,4.7,-10.7,-2.0%,-18.7%,1.2%,14.4%
CN(C)/C=N/c1ncc(C(=O)c2ccc(-c3ccccc3)cc2)s1,19.1,24.0,33.2%,.,32.7%,-16.7%
COc1ccc(C(=O)NCCCNC(=O)c2cnccn2)cc1,3.5,36.0,8.8%,-1.5%,-11.8%,0.2%
O=C(Nc1nccs1)c1ccc(Br)s1,54.3*,60.4*,86.3%,-40.3%,115.6%,-7.8%
Cc1ccc(N=CC2=C(O)CC(c3ccco3)CC2=O)cc1 (stereo not given),21.1*,40.5,0.1%,-18.5%,0.0%,-12.0%
CCn1c(-c2ccccc2)c[nH]c1=S,-3.4,-19.6,0.2%,8.9%,?,23.9%
Cc1ccc(C)c2c3c([nH]c12)-c1nonc1CC3,-5.2,-13.3,.,-14.8%,-24.5%,-11.8%
COc1cc(/C=N/Nc2ccccc2)ccc1O,15.7,27.6,?,1.7%,10.4µM*,-1.6%
COc1cc(OC)cc(N(C(=O)c2ccco2)C(C(=O)NC2CCCC2)c2ccc(N(C)C)cc2)c1 (stereo not given),0.9,-11.0,11.7µM*,-7.9%,?,2.1%
Cc1ccccc1C1=NC(C(F)(F)F)(C(F)(F)F)c2c(n(C)c(=O)n(C)c2=O)N1,61.1*,109.3*,?,16.1%,?,-3.7%
COc1ccc(Br)cc1/C=C/C(=O)Nc1ccc2ccccc2c1,32.7*,20.0,-11.8%,4.2%,12.0%,-2.3%
O=C(NCc1ccco1)c1ccccc1NS(=O)(=O)c1ccc2c(c1)OCCO2,1.8,21.9,16.5µM*,-40.7%,.,.
CCOC(=O)C(C)Sc1nc(-c2ccccc2)nc2ccccc12 (stereo not given),-1.0,-4.9,?,.,23.8%,-4.2%
Cc1cccc(OCCOc2ccccc2C=C(C#N)C#N)c1,19.1*,16.8,3.1%,-41.0%,24.9%,-35.8%
Cc1ccc(C(=O)Nc2c[nH]c(=O)[nH]c2=O)cc1,16.3,.,35.6%,-5.5%,8.4%,-5.8%
O=C1CN(C(=O)c2c(F)cccc2F)C(c2ccc(F)cc2)c2cc(F)ccc2N1 (stereo not given),-2.2,-13.0,?,-0.2%,-15.3%,1.0%
CCC/C(=N\NC(=O)c1csc(C)c1C)c1cccs1,35.8*,83.9*,103.7%,-3.7%,.,7.8%
CN1CCN(C(=O)c2cc3sccc3n2CC(=O)c2ccccc2)CC1,-5.7,-18.5,7.2%,2.4%,2.1%,-4.1%
COc1ccc(Cn2c(-c3ccco3)nc3c(c(=O)c4ccccc4n3C)c2=O)cc1,0.8,-6.1,11.0%,-2.7%,-2.5%,-2.0%
CCC1=NN(C(=O)c2ccccc2O)C(O)(c2ccccc2)C1 (stereo not given),31.0*,77.3*,-14.0%,-12.5%,?,-0.3%
CCOC(=O)c1cnc(SCc2nc(N)nc(Nc3ccc(F)cc3)n2)nc1N,9.5*,43.1,-8.7%,10.4%,?,1.8%
CCOC(=O)N1CCN(C(=O)c2cccc(S(=O)(=O)Nc3ccccc3Cl)c2)CC1,.,.,?,.,?,0.8%
COc1ccc(C2CC(=O)N(C)c3ccccc3S2)cc1 (stereo not given),38.1*,123.6*,53.1%,.,-15.4%,-5.5%
